# Compound activity (PubChem)
# Most compounds without a hit are left out; they make up all but 1.3% or so of the library.
# hERG WT inh = qHTS for Inhibitors of KCHN2 3.1: Wildtype qHTS | activity change, % at 1.84 µM | 340,000 compounds, 0.37% hits | U2OS, BacMam KCNH2, thallium flux FluxOr; hits give low values;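 active = maximum activity change below -70%; inconclusive = maximum activity change between -70% and -50%; inactive = maximum activity change above -50%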
# Target sequence (Q12809 whole entry, looked up): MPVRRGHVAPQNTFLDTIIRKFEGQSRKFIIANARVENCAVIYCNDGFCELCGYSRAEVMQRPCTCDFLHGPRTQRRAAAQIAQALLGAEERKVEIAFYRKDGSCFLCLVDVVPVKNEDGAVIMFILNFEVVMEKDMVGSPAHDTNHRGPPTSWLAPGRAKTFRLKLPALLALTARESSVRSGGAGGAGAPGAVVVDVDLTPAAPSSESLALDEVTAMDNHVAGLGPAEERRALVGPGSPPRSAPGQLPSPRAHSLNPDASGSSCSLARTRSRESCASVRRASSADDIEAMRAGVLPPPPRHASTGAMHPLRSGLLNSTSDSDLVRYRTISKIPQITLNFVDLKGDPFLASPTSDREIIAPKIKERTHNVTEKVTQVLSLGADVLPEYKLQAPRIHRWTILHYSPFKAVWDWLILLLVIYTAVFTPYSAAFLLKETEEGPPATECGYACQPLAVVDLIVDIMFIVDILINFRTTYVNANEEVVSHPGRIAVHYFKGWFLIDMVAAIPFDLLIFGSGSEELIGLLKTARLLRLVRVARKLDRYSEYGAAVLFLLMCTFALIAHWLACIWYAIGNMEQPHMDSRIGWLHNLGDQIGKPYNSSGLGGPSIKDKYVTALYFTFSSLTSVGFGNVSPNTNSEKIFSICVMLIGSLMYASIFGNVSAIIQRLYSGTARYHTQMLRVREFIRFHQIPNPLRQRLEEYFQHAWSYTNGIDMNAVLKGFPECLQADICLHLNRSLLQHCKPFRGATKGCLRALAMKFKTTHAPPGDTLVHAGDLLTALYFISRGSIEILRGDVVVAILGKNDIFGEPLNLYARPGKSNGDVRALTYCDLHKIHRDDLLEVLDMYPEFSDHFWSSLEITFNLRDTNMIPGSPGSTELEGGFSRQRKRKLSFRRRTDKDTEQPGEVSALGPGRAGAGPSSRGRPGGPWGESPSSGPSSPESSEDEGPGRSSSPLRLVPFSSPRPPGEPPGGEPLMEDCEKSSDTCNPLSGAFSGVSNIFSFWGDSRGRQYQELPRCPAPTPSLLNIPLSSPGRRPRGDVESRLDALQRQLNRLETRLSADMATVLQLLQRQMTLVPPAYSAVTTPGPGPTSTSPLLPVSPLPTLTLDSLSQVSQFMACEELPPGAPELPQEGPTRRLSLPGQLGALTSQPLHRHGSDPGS
#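 U2OS cells were transduced with wild-type KCNH2 virus (2.03 x 10^8 / mL) for 4 h at room temperature, then cultured overnight at 37 C. Thallium flux was read with FluxOr dye. Rate constants were normalized to DMSO controls.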
# KCNH2 3.1 block = qHTS for Inhibitors of KCHN2 3.1: Mutant qHTS; activity change, % (tested at about 1.8 µM); AID 720553, 2013; U2OS KCNH2 3.1, thallium flux FluxOr; hits give low values; 340,000 compounds, 0.95% hits; Potassium voltage-gated channel subfamily H member 2, brain isoform KCNH2 3.1 (human);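 active = maximum activity change below -70%; inconclusive = maximum activity change from -70% to -50%; inactive = maximum activity change above -50%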;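 note: thallium influx rate constant from kinetic fluorescence after stimulation buffer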
#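 Virally transduced U2OS (3.1 isoform, 4 h infection in dark at RT) → overnight 37 C → FluxOr + Red40 in HBSS/HEPES, 45 min → stimulation buffer, 2 min kinetic read → rate constant vs DMSO controls.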
# TRPV1 potentiator = HTS Assay for Compounds that Act as Potentiators of the Vanilloid Receptor 1; Transient receptor potential cation channel subfamily V member 1 (Homo sapiens), Q8NER1; TRPV1-expressing cells, Fluo-8 calcium influx, capsaicin EC20 potentiation; potentiation, % at 8.33 µM; 320,000 compounds, 0.02% hits; AID 540277, 2011; in the data active = potentiation above about 80%; inconclusive = between about 30% and that limit
#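 TRPV1-expressing cells were cultured overnight at 35.5C and loaded with Fluo-8 calcium dye for 40 to 90 min at room temperature. After a 10 s baseline, compound was added and calcium influx was read kinetically for 3 min (ex 480/em 520 nm).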
# TRPML1 ag = qHTS for Agonists of the Human Mucolipin Transient Receptor Potential 1 (TRPML1); activation, % (concentration not given with the values); 410,000 compounds, 0.12% hits; TRPML1-expressing cells, Ca2+ dye fluorescence, FDSS; AID 624414, 2012; Mucolipin-1 (Homo sapiens), Q9GZU1; in the data active = activation above about 50%; inconclusive = mostly about 30% to 49%
#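 Agonist activity was taken from a 110 s kinetic Ca2+ dye read on the FDSS after pinning compounds onto TRPML1-DL cells. The cells were seeded at 1,500/well with Tet inducer, incubated about 16 h, then dye-loaded at room temperature.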
# TRPV1 ag = HTS Assay for Compounds that Act as Agonists of the Vanilloid Receptor 1; Transient receptor potential cation channel subfamily V member 1 (Homo sapiens), Q8NER1; TRPV1-expressing cells, Fluo-8 calcium influx, agonist mode; activation, % at 8.33 µM; 320,000 compounds, 0.19% hits; in the data active = activation above about 80%; inconclusive = between about 30% and that limit
#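 Cells expressing TRPV1 were dye-loaded with Fluo-8 and read kinetically: 10 s baseline, 3 min after compound (agonist portion), then 2 min after EC20 capsaicin (allosteric enhancer portion). Calcium-bound dye fluorescence at 480/520 nm.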
# TRPML1 inh = qHTS for Inhibitors of the Human Mucolipin Transient Receptor Potential 1 (TRPML1); 390,000 compounds, 0.02% hits; Mucolipin-1 (Homo sapiens), Q9GZU1; activity change, negative = inhibition, % (test concentration not listed); AID 624415, 2012; TRPML1-inducible cells, Ca2+ dye fluorescence, FDSS; hits give low values; inhibition of EC80 agonist-evoked calcium signal; in the data active = activity change below about -50%; inconclusive = between about -30% and that limit;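 note: stimulus is agonist 54-4 at its EC80 concentration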
#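 TRPML1-DL cells, Tet-induced overnight (~16 h, 37 °C) at 1,500 cells/well, were loaded with Ca8 no-wash dye plus quencher for 45-90 min at room temperature. Compounds were pinned during FDSS kinetic reading; agonist 54-4 at EC80 (4 uM final) then added.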
# Hits are given with their value; i = inactive; ? = inconclusive; nt = no result shown.
SMILES,hERG WT inh,KCNH2 3.1 block,TRPV1 potentiator,TRPML1 ag,TRPV1 ag,TRPML1 inh
Cc1cccc(-c2nnc(NC(=O)c3ccc(N4C(=O)CCC4=O)cc3)s2)c1,i,i,i,i,i,i
Cc1cc(C)c(C(=O)N2CCCC(Nc3ccc(F)cc3)C2)o1 (configuration not stated),i,i,i,i,83.0,i
COc1ccc(CN2CCCC(C(=O)c3ccc(Cl)cc3)C2)cc1Cn1cccn1 (configuration not stated),-106,-96,i,i,i,i
NC(=O)NCc1ccc(Cl)cc1,i,-80.2,i,i,i,i
COc1ccc(OC)c(NC(=S)N2CCN(Cc3ccccc3)CC2)c1,i,i,i,i,i,i
Nc1nc(CN2CCN(C(c3ccccc3)c3ccccc3)CC2)nc(Nc2ccccc2)n1,i,-98.1,i,i,i,i
COC(=O)c1cc(Cl)c(NC(=O)/C=C/c2ccc(OC)c(OC)c2)cc1OC,i,i,i,i,i,i
Brc1cc(Br)c[n+](CCc2ccccc2)c1,nt,nt,nt,i,nt,nt
CC(C)(C)NC(=O)C(=O)NCc1ccccn1,i,i,i,i,i,i
O=C(NCCCN1CCOCC1)c1ccccc1N1C(=O)[C@@H]2Cc3c([nH]c4ccccc34)C(c3cccc(Cl)c3)N2C1=O (some centres not stated),?,-76.6,i,nt,i,nt
Brc1ccc[n+](CCc2ccccc2)c1,nt,nt,nt,i,nt,nt
O=C(CCc1ccccc1)Nc1ccnn1C1CCN(C/C=C/c2ccccc2)CC1,i,?,i,i,i,i
CCOC(=O)N/N=C\c1ccc(OC(=O)c2ccco2)cc1,-153.6,i,i,i,i,i
CCCCCCCN1C(N(C)C)=NC[C@@H]1Cc1ccccc1,i,-90.1,i,i,i,i
CCCN(CCC)C(=O)Cn1c(=O)n(-c2ccc(CC)cc2)c(=O)c2ccc(C(=O)NCCc3ccccc3)cc21,nt,nt,nt,i,nt,i
Cc1ccc(CNc2ccc(N3CCOCC3)cc2)cc1,i,i,i,i,i,i
O=C(/C=C/c1cc(Br)ccc1F)Nc1cccnc1,i,i,i,i,80,i
COC(=O)c1ccc(OS(=O)(=O)N(C)C)cc1,-227,i,i,i,i,i
CC(C(=O)c1ccccc1)[n+]1cccc(Cl)c1 (configuration not stated),nt,nt,nt,i,nt,nt
CC1CCN(S(=O)(=O)c2ccc(C(C)C)cc2)CC1,i,i,i,115,i,i
O=C(Nc1ccnn1C1CCN(C/C=C/c2ccccc2)CC1)C1CCCC1,i,-80,i,i,i,i
COc1ccc(NC2CCCN(C(=O)c3oc(C)cc3C)C2)cc1OC (configuration not stated),i,i,i,i,i,i
COc1ccc2cc(CNc3ccc(OC)c(OC)c3)c(=O)n(CC(=O)Nc3ccc(C)cc3)c2c1,nt,nt,nt,i,nt,i
CCCCN(C(=O)c1ccc(Cl)cc1)C1CC2CCC(C1)N2C (configuration not stated),i,-82,i,i,i,i
CCC(C)S(=O)(=O)c1oc(-c2cccs2)nc1S(=O)(=O)c1ccccc1 (configuration not stated),nt,nt,nt,i,nt,i
SMILES,hERG WT inh,KCNH2 3.1 block,TRPV1 potentiator,TRPML1 ag,TRPV1 ag,TRPML1 inh
c1ccc2c(-c3nc4ccccc4[nH]3)cccc2c1,i,-122.1,nt,i,nt,i
COc1ccc(OCC(=O)NNC(=S)NC(=O)C2CC2)cc1,i,i,?,i,i,i
CCC(C)NC(=O)Cn1c(=O)n(Cc2ccc(C(=O)NCc3ccc(C)cc3)cc2)c(=O)c2ccccc21 (configuration not stated),nt,nt,nt,i,nt,i
CCCCn1nc(C(=O)N(C)Cc2nc3ccccc3c(=O)[nH]2)c2ccccc2c1=O,i,-75,nt,i,nt,i
Cc1cccc(NC(=O)c2cc3c(=O)n4ccccc4nc3n(CC(C)C)c2=N)c1,-117.9,-97.7,i,i,i,i
Clc1ccc(N2CCN(Cc3c[nH]c4ncccc34)CC2)cc1,nt,-82.0,i,i,i,i
CCN(CC)CCN(C(=O)/C=C/c1cccs1)c1nc2ccc(C)cc2s1,-148.2,-99.1,i,i,i,i
O=C(NC1CC2CCCC(C1)N2Cc1ccccc1)c1ccc([N+](=O)[O-])cc1 (configuration not stated),i,-80.2,i,i,i,i
O=C(C1CCC(Cn2c(=O)c3sccc3n(Cc3ccc(F)cc3)c2=O)CC1)N1CCOCC1 (configuration not stated),nt,nt,nt,i,nt,i
CC1CCN(S(=O)(=O)c2ccc(Cl)cc2)CC1,i,i,i,i,i,i
COc1ccc(CC(=O)Nc2cccc3ccccc23)cc1OC,i,i,i,i,89.0,i
Cc1c2cnn(CC(=O)NCc3ccc(F)cc3)c(=O)c2c(C)n1Cc1cccc(Cl)c1,nt,nt,nt,i,nt,i
O=C(CNC(=S)N(CCCN1CCOCC1)Cc1cccs1)N1CCCCCC1,-148.1,-180.9,i,i,i,i
CS(=O)(=O)c1ccc(C(=O)Nc2ccc(N3CCCCC3)cc2)c(Cl)c1,i,i,i,i,83,i
CC(C)(C)c1ccc(S(=O)(=O)N2CCN(C3CCCC3)CC2)cc1,i,i,i,i,i,i
CC(C)(C)n1cnc2cc(NCc3ccc(Br)cc3)ccc21,i,-95.7,i,i,i,i
CC(=O)N1CCOc2ccc(S(=O)(=O)N3CC(C)CC(C)C3)cc21 (configuration not stated),i,i,i,i,i,i
c1ccc(COc2ccc(OCCCN3CCCC3)cc2)cc1,i,i,i,i,i,i
Cn1c(SCC(=O)N2CCN(c3ccccc3)CC2)nnc1-c1ccco1,-77,i,i,i,i,i
COc1ccc(NS(=O)(=O)c2cc(NC(=O)c3cnc(C)cn3)ccc2N2CCCCC2)cc1,i,i,i,i,90,i
Cc1ccc2c(c1)c1c3n2CCN(C(=O)c2ccc(C(F)(F)F)cc2)C3CCC1 (configuration not stated),nt,nt,nt,56.2,nt,i
CCS(=O)(=O)N1CCc2cc(C(=O)Nc3ccc(OC)c(Cl)c3)ccc21,nt,nt,nt,i,nt,i
